Laboratory results: ChEMBL document CHEMBL1157539, “Thousands of chemical starting points for antimalarial lead identification” (Nature, 2010)
Where “and” joins values, the source holds several entries; their conditions need not be identical. Equal entries are not always repeated.

What follows are compounds tested on Plasmodium falciparum (assay: GSK_TCMDC: Inhibition of Plasmodium falciparum 3D7 in whole red blood cells, using parasite LDH activity as an index of growth. Test compounds present at 2uM).
Format: functional

Compound	Inhibition
CN1CCN(c2ccnc3cc4c(cc23)N(Cc2ccccc2)CC4)CC1	94%
CCOC(=O)C1=C(C)NC2=C(C(=O)CC(C)(C)C2)C1c1ccc(Cl)cc1 (stereo not given)	96%
O=C(Nc1ccc(Cl)cc1)Nc1cccc(-c2ccc(-c3nc4cc(F)ccc4[nH]3)cc2)c1	100%
CSC1=NC(=Nc2c(C)cccc2C)C2(CCC(C(C)(C)C)CC2)N1c1ccc(O)cc1.I (stereo not given)	97%
FC(F)(F)c1cccnc1N1CCC(Nc2nc3cc(Cl)ccc3[nH]2)CC1	93%
CCOCc1cnc(C)nc1CNC(=O)c1c(C)[nH]c2ccc(C)cc12	84%
O=C(NC1CCCCC1)c1ccc(O)c(-c2cccc(C(F)(F)F)c2)c1	97%
C[C@@H](Oc1cc(-n2cnc3ccc(NC(=O)NC(C)(C)C)cc32)sc1C(N)=O)c1ccccc1Cl	95%
O=C(NCCCN1CCCC1=O)NCc1ccccc1	99%
CNC(=O)C(NC(=O)c1ccccc1C(=O)OC)c1ccccc1 (stereo not given)	96%
COc1ccc(CNCc2ccc(F)cc2)cc1-c1ccc(OC)c(S(=O)(=O)NCCN2CCCC2)c1.O=C(O)C(F)(F)F	100%
CCOC(=O)c1[nH]c2ccc(F)cc2c1NC(=O)CN1CCN(c2cccc(C(F)(F)F)c2)CC1	96%
Cc1cc(-c2cnc(N)c(-c3ccc(N4CCN(C)CC4)nc3)c2)cc(C)c1O	91%
Cc1ccc(NC(=O)NC2CCN(CCCCCNC(=O)/C=C/c3ccc(Cl)c(Cl)c3)CC2)cc1C	100%
Cn1nc(-c2ccc(CN[C@@H]3CCc4ccc(O)cc43)cc2)c2cnc(NCCCN3CCCC3)nc21	100%
COc1ccc2[nH]ccc(=NN=CC=Cc3ccccc3)c2c1	100%
O=C(/C=C/c1ccc(Cl)c(Cl)c1)NCCCCCN1CCC(NC(=S)Nc2ccc(Cl)cc2)CC1	99%
CC(C)CNCc1ccc(-c2cccc(-c3nc4ccccc4[nH]3)c2)cc1.O=C(O)C(F)(F)F	99%
CCN(CC)CCCC(C)Nc1ccnc2ccc(-c3ccccc3)cc12 (stereo not given)	98%
CCN(CC)CC(O)c1cc(-c2ccc(C)cc2)nc2c(C)cc(C)cc12.Cl (stereo not given)	100%

Compound	Inhibition
COCC(C)n1c(SCC(=O)Nc2cc(C(F)(F)F)ccc2Cl)nc2ccccc2c1=O (stereo not given)	97%
C=CCc1cc(Cc2cnc(N)nc2N)cc(CCC)c1O	90%
O=C1Nc2cccc3c2C1(CCCCN1CCC(c2cc4ccncc4[nH]2)CC1)CCC3 (stereo not given)	99% and 97%
Br.CN(C)CCCOc1ccc(-c2csc(NC(=N)NCc3ccccc3)n2)cc1	100%
CCc1cc(OC)c(C(=O)NC2CCN(C[C@H](O)c3ccnc4ccc(OC)cc34)CC2)cc1Br	98%
Cc1ccc(C(=O)NC2CC2)cc1-c1ccc2c(cnn2S(=O)(=O)c2ccc(F)cc2)c1	93%
COc1cc2c(cc1COc1ccccc1)CCN1Cc3cc(OC)c(OC)cc3CC21 (stereo not given)	99%
CC(C)NCc1cccc(-c2cccc(-c3nc4cc(F)ccc4[nH]3)c2)c1.O=C(O)C(F)(F)F	100%
Cl.Clc1ccc2c(NCCNc3ccnc4cc(Cl)ccc34)ccnc2c1	100%
O=C(CCc1cccnc1)Nc1cccc(-c2ccc(-c3nc4cc(C(F)(F)F)ccc4[nH]3)cc2)c1	93%
COc1ccc(CN(C)CCOc2ccc(NC(=O)c3cccc4c(=O)c5cc(SC)ccc5[nH]c34)cc2)cc1OC	96%
O=C(NCc1cccc2ccccc12)C(c1cc2ccccc2o1)N1CCN(C(c2ccccc2)c2ccccc2)CC1 (stereo not given)	99%
CC(C)N1CCC(N(Cc2ccc(-c3ccc(C(F)(F)F)cc3)cc2)C(=O)CCCn2c(CCc3cccc(F)c3F)nc(=O)c3ccccc32)CC1.O=C(O)C(O)C(O)C(=O)O	89%
CC(=O)Nc1ncc(C(=O)Nc2cccc(-c3ccc(-c4nc5ccccc5[nH]4)cc3)c2)s1	100%
Oc1ccc(Cl)c2c1C(c1ccccc1)=NCC2	95%
COc1ccc(-c2cc(C(=O)N[C@@H](CC3CCCCC3)C(=O)NCCN3CCCCC3)ccc2O)cc1	98%
CNC(=O)COC(=O)c1c2c(nc3ccccc13)C(=Cc1ccc3c(c1)OCO3)CCC2	83%
O=C(Nc1ccc(-c2nc3ccccc3[nH]2)cc1)c1ccc(-c2cccc([N+](=O)[O-])c2)o1	100%
Cc1cc2c(cc1Cl)N(C(=O)Nc1cc(F)cc(-c3cncnc3)c1)CC2	96%
CN(CCN)Cc1cccc(-c2ccc(-c3nc4cc(C(F)(F)F)ccc4[nH]3)s2)c1.O=C(O)C(F)(F)F	100%
